The results in this text go back to PubChem BioAssay.

Calls of active or inactive are those of the source.

The target in one experiment is Albumin (Bos taurus) (UniProt P02769). Briefly: bovine serum albumin binders on microarray, profiling panel, artefact control for SMM control protein annotation, biochemical, small-molecule microarray, Alexa647 label, 635/667 nm fluorescence (AID 1118).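 Further: score merges 667 nm emission intensity and signal-to-noise per printed compound spot.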 To be noted: BSA-A647 binding, fluorescence 635 nm, higher = more signal.
Experiment [1] is described as follows: small-molecule microarray binders of probe aXIP, primary screen, biochemical, NeuroSMM set, 635/667 nm fluorescence (AID 1119).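 Further: probe is the protein aXip251-270 applied at 1 µg/mL to compound-printed slides; binding of probe to printed compounds measured as 667 nm fluorescence plus signal to noise.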 The note with it: higher = more signal, called active from +8 up or from −8 down.
Experiment [2] can be described thus: small-molecule binders of probe aNOTCH3, primary screen, biochemical, small-molecule microarray, 635/667 nm fluorescence (AID 1120).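 Further: probe is a biotin-tagged antibody raised against NOTCH3 rather than NOTCH3 protein; score merges spot fluorescence near 667 nm with spot signal to noise.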 To be noted: higher = more signal.
Experiment [3] can be described thus: small-molecule binders of probe aNOTCH2, primary screen, biochemical, small-molecule microarray, 635/667 nm fluorescence (AID 1121).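 Further: score merges feature fluorescence read at 667 nm with its signal to noise.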 The note with it: higher = more signal.
For experiment [4], the target named is Carbonic anhydrase 2 (Homo sapiens) (UniProt P00918). Briefly: CAII small-molecule binders, profiling panel, biochemical, small-molecule microarray, Alexa647-labelled CAII (AID 1122). To be noted: CAII-A647 binding fluorescence, higher = more signal.
Experiment [5] can be described thus: COS7 lysate on small-molecule microarray, probe aHis, 635 nm (AID 1123).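 Further: z-score combines 667nm fluorescence intensity with signal-to-noise per printed compound spot.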 The note with it: COS7 cell lysate, fluorescence, higher = more signal.
A short description of experiment [6]: compound binding in COS7 lysate, probe aLAP1, primary screen, cell lysate, small-molecule microarray (AID 1124).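 Further: lysate comes from COS7 cells expressing LAP1 and is applied at 0.3 µg/mL; score merges spot fluorescence near 667 nm with signal-to-noise over triplicate slides.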 To be noted: probe aLAP1, fluorescence, higher = more signal.
In a further experiment the test system is Sam68 (KHDRBS1). Briefly: Sam68 small-molecule binders, primary screen, biochemical, small-molecule microarray, 635 nm fluorescence (AID 1125).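 Further: score merges 667 nm channel intensity with signal to noise over triplicate slides.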 The note with it: small-molecule microarray binding, higher = more signal.
Experiment [7] concerns Chordin-like protein 2 (CHRDL2). Description: CHRDL2 small-molecule binders, primary screen, biochemical, small-molecule microarray, 635 nm fluorescence (AID 1126).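 Further: printed compound slides probed with Chrdl2 protein at 4 µg/mL for 1 h at 4 C; score merges 667 nm emission intensity with signal to noise over three replicate slides.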 To be noted: small-molecule microarray binding, fluorescence 635 nm; higher = more signal.
Experiment [8] deals with Concanavalin-A (Canavalia ensiformis) (UniProt P02866). Briefly: ConA small-molecule binders, primary screen, artefact control for SMM control protein annotation, biochemical, small-molecule microarray, Alexa647 label, 635 nm (AID 1127).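 Further: z combines 667 nm emission intensity with signal-to-noise across three replicate slides.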 To be noted: ConA-A647 binding fluorescence, higher = more signal.
Concanavalin-A (Canavalia ensiformis), sequence (P02866 whole entry, looked up): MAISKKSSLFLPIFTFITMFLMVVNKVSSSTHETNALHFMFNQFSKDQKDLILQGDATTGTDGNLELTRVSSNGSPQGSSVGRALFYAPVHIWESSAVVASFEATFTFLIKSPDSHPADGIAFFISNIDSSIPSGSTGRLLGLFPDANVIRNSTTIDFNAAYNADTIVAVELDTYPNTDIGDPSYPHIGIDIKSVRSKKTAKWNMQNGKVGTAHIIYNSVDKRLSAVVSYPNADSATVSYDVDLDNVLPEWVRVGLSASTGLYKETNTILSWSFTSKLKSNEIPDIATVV

Albumin (Bos taurus), sequence (P02769 whole entry, looked up): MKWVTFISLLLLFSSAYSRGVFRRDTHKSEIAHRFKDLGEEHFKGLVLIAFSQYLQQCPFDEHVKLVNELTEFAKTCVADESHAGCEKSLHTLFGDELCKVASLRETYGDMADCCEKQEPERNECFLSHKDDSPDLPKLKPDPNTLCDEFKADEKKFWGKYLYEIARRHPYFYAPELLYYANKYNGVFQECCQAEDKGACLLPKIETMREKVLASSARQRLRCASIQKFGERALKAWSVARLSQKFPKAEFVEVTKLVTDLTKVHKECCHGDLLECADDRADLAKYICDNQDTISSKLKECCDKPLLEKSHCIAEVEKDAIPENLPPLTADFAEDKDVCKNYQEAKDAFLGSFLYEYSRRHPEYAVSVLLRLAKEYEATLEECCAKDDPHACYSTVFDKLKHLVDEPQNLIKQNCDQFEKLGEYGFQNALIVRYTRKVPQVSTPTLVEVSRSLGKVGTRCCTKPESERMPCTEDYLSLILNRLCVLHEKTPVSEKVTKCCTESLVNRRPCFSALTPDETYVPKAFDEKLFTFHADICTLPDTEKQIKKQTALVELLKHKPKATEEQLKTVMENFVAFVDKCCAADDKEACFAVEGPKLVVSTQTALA

In the case of `CC1CC/C=C\[C@H]2OC34C=CCN(Cn5nnc6ccccc65)C(=O)[C@H]3N(CCCO)C(=O)[C@@H]4C2C(=O)O1` (stereo not given in full), the composite z-score with Albumin (Bos taurus) was 0.757; in experiment [2] it was -0.272; in experiment [3], -0.115; in [4] it was 0.926; in [5], 0.016; in experiment [6], 1.2. For the same compound, the composite z-score in the experiment on Sam68 (KHDRBS1) was -0.119; in experiment [7], -1.33; in experiment [8] it was -0.668. The composite Z-score in [1] was 0.372 (inactive).
Turning to `COCCOC(=O)N1C(=O)[C@@]2(c3cc(C#CCCO)ccc31)[C@H](c1ccc(O)cc1)N1[C@H](c3ccccc3)[C@H](c3ccccc3)OC(=O)[C@H]1[C@@H]2C(=O)N1CCCCCCC1`, the composite z-score is 0.0837 with Albumin (Bos taurus); 0.489 in [2]; 0.0931 in experiment [3]; 0.431 in experiment [4]; 0.666 in experiment [5]; 0.642 in [6]. Also, the composite z-score in the experiment on Sam68 (KHDRBS1) turned out to be 1.3; in [7], 0.755; in [8], 1.1. For the same compound, the composite Z-score in experiment [1] was 1.11 (inactive).
For the compound `O=C1C2C=CC(C(O)c3ccc(B(O)O)cc3)N(Nc3ccc([N+](=O)[O-])cc3)C2C(=O)N1c1ccccc1` (stereo not given), the composite z-score was 0.832 in the experiment with Albumin (Bos taurus); 0.172 in experiment [2]; -0.0439 in experiment [3]; 0.654 in experiment [4]; 2.02 in experiment [5]; 0.588 in [6]. Moreover, the composite z-score in the experiment on Sam68 (KHDRBS1) was determined as 1.32; in experiment [7], 0.262; in [8] it was 0.738. In addition, in experiment [1], the composite Z-score is 0.142 (inactive).
On to `CN(C)CCCN1C(=O)[C@@]2(c3ccc([N+](=O)[O-])cc3)CC(=O)N(C3CCCCC3)[C@@H]2c2ccc(CO)cc21`, for which the composite z-score in the experiment with Albumin (Bos taurus) was -0.4; in [2], -0.0665; in experiment [3] it was -0.0455; in experiment [4], -0.622; in [5] it was -0.317; in experiment [6], -0.233. Moreover, the results for the composite z-score (with Sam68 (KHDRBS1); in [7]; in experiment [8]) were -0.395, -0.137 and 0.209, respectively. Also, in [1], the composite Z-score is 0.0831 (inactive).
As for `CN1C(=O)C2C(C1=O)C1C=C(c3ccc(CO)cc3)C2C(C2CC2)N1Cc1sc2ccccc2c1Cl` (stereo not given), the composite z-score in the experiment with Albumin (Bos taurus) was 0.947; in experiment [2] it was 0.248; in experiment [3], 0.114; in experiment [4], 0.661; in [5], 2.59; in experiment [6] it was 0.74. The composite z-score was 1.3 in the experiment with Sam68 (KHDRBS1), -0.124 in [7] and 1.21 in [8]. The composite Z-score in experiment [1] is -0.0285 (inactive).
For the compound `CN(C)CCCC[C@@H]1NC(=O)[C@@H]2C[C@H](C(=O)NCCCCCCN)[C@H](c3ccc(O)cc3)N2C1=O`, the composite z-score in the experiment with Albumin (Bos taurus) was -0.254; in experiment [2], 0.575; in [3] it was 0.271; in experiment [4], 0.674; in experiment [5] it was 1.81; in experiment [6], 0.821. The composite z-score with Sam68 (KHDRBS1) turned out to be 1.31; in experiment [7] it was 0.808; in experiment [8], 0.616. Besides, the composite Z-score in experiment [1] is 0.142 (inactive).
With `C=CCN1Cc2ccccc2C[C@@]2(COC(c3ccc(OCCCO)cc3)=N2)C1=O`, the composite z-score was -0.476 with Albumin (Bos taurus); 0.0596 in [2]; 0.0965 in [3]; 0.598 in [4]; 2.14 in experiment [5]; 0.547 in experiment [6]. Besides, the composite z-score in the experiment with Sam68 (KHDRBS1) was found to be 0.811; in experiment [7], 1.12; in [8] it was 0.85. In addition, in [1], the composite Z-score is 0.0425 (inactive).
In the case of `C=C(C(=O)CC[C@@H](OC(=O)c1cccnc1)c1ccc(OCCO)cc1)C(C)C`, the composite z-score in the experiment with Albumin (Bos taurus) is -0.541; in experiment [2] it was 0.123; in experiment [3], -0.179; in [4], 0.0384; in experiment [5] it was -0.266; in experiment [6] it was 0.354. Also, the composite z-score with Sam68 (KHDRBS1) is 0.921; in experiment [7], 0.606; in experiment [8], 0.303. Further, the composite Z-score in [1] is -0.471 (inactive).
As to `COc1cc(NN2C(C(O)c3ccccc3)C=CC3C(=O)N(c4ccccc4)C(=O)C32)cc(OC)c1OC` (stereo not given), the composite z-score is 0.923 in the experiment with Albumin (Bos taurus); 0.569 in experiment [2]; -0.124 in experiment [3]; 0.831 in experiment [4]; 3.3 in experiment [5]; 0.263 in [6]. The results for the composite z-score (in the experiment on Sam68 (KHDRBS1); in experiment [7]; in experiment [8]) were 1.31, -0.0912 and 0.919, respectively. The composite Z-score in [1] is 0.153 (inactive).
Turning to `C=C(CCCC)/C(=C/C[C@H](OC(C)=O)c1ccc(CO)o1)c1cc(C(=O)OC)ccc1OC`, the composite z-score was 0.588 with Albumin (Bos taurus); 0.133 in experiment [2]; -0.149 in [3]; 0.694 in experiment [4]; 0.699 in experiment [5]; 0.53 in experiment [6]. For the same compound, the composite z-score in the experiment with Sam68 (KHDRBS1) stood at 1.17; in [7] it was 0.323; in experiment [8] it was 0.902. The composite Z-score in experiment [1] is 0.297 (inactive).
